Source: PubChem (several laboratories)
HTR5A ag ctr: HTR5A agonism, opioid heterodimer counter-screen | HTR5A agonist assay, luminescence, cell-based | activation, % at 9.3 µM | 340,000 compounds, 0.61% hits | AID 504692; in the data active = activation mostly above about 9.5%, no sharp cut-off; inactive = mostly below about 7.6%;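 note: 0% = cells with vehicle only and 100% = reference agonist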
OPRM1-OPRD1 inv: inverse agonist of human OPRM1-OPRD1 heterodimerization. P35372+P41143. cell-based MOR-DOR heterodimer luminescence, inverse agonism. inhibition, % at 9.3 µM. 340,000 compounds, 0.21% hits; in the data active = inhibition above about 22%, passing the limit was not always enough;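 note: 0% = cells with DMSO and 100% = wells without cells with DMSO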
Target sequence (P35372 whole entry, looked up): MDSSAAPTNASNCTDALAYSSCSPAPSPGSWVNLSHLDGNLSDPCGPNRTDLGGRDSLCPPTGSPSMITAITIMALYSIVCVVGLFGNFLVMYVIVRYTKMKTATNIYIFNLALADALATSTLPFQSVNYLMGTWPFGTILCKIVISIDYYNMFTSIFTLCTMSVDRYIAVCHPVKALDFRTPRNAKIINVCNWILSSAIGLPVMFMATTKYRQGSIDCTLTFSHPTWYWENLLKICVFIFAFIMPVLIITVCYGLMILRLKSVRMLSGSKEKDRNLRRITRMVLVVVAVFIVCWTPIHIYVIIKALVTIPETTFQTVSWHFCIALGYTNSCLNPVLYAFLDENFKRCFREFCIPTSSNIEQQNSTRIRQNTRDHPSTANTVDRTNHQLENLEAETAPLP
Target sequence (P41143 whole entry, looked up): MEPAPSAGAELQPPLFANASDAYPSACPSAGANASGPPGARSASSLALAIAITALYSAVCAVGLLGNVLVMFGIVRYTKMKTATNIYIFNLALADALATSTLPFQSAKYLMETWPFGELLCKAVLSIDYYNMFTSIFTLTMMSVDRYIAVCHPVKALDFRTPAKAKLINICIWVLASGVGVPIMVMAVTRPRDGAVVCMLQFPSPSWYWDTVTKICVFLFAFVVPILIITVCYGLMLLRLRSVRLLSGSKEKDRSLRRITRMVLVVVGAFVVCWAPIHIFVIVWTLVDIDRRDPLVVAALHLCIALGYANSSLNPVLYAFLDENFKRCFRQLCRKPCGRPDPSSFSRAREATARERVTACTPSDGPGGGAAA
PvdQ acylase: blocks Pseudomonas aeruginosa PvdQ acylase activity; purified PvdQ acylase, fluorescence plate reader; inhibition, % at 10 µM; 340,000 compounds, 0.063% hits; in the data active = inhibition above about 30%, passing the limit was not always enough;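 note: 0% = vehicle neutral wells and 100% = reference inhibitor wells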
HTR5A inv ag: counter-screen for OPRM1-OPRD1 inverse agonists: human HTR5A inverse agonism | P47898 | HTR5A cell line, luminescence | inhibition, % at 9.3 µM | 340,000 compounds, 0.083% hits | AID 504634; in the data active = inhibition mostly above about 23%, no sharp cut-off; inactive = mostly below about 18%;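 note: 0% = cells with DMSO and 100% = no-cell wells with DMSO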
CR mimetic SO: lowers age-related superoxide in aged yeast cells; 330,000 compounds, 0.18% hits; AID 2690; superoxide response (% of plate mean), % at 10 µM; S. cerevisiae aged cells, superoxide DHE fluorescence; active compounds read low;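 active = superoxide response under a set limit, about three screen SD below normal, cut at about 65% in these data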;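 note: yeast aged for seven days with compound at 30 °C before DHE staining; 100% = average MFI of all compound-treated wells on the plate with controls excluded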
OPRM1-OPRD1 ag: OPRM1-OPRD1 heterodimerization agonism; cells, luminescence; activation, % at 9.3 µM; 340,000 compounds, 0.3% hits; in the data active = activation above about 18%;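 note: 0% = vehicle-treated cells and 100% = reference agonist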
OPRM1-D1 inv cf: OPRM1-OPRD1 heterodimer inverse agonism, confirmation | inhibition, % at 9.3 µM | shares compounds with OPRM1-OPRD1 inv | 580 compounds, 20% hits | cells expressing OPRM1/OPRD1 heterodimer, luminescence; in the data active = inhibition above about 32%;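 note: 0% = cells with DMSO and 100% = wells lacking cells with DMSO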
HTR5A inv ctr2: HTR5A inverse agonism, opioid heterodimer counter-screen; shares compounds with OPRM1-OPRD1 inv; HTR5A-expressing cells, luminescence; inhibition, % at 9.3 µM; 580 tested, under 10 active; call rule not given here;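 note: 0% = cells with DMSO and 100% = no-cell wells with DMSO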
An asterisk follows results filed as active; i = inactive; · = no result given. Most compounds without a hit are left out; they make up all but 1.3% or so of the library.

SMILES	HTR5A ag ctr	OPRM1-OPRD1 inv	PvdQ acylase	HTR5A inv ag	CR mimetic SO	OPRM1-OPRD1 ag	OPRM1-D1 inv cf	HTR5A inv ctr2
CNC[C@H]1Oc2c(NS(=O)(=O)c3cccs3)cccc2C(=O)N([C@H](C)CO)C[C@@H]1C	-6.0	-8.7	-5.3	15.2	102.3	1.6	·	·
O=C(COC(=O)c1cnccn1)Nc1ncc(C(F)(F)F)cc1Cl	-2.8	5.7	-4.1	10.8	104.7	-1.1	·	·
O=C(Nc1ccc(O)c(-c2nc3ccccc3s2)c1)c1cccs1	-4.8	35.5*	-3.4	12.9	84.6	-5.9	4.4	2.9
Cc1ccc(C(=O)COC(=O)CCC(=O)NC2CCCCC2)cc1[N+](=O)[O-]	-6.1	47.3*	4.8	31.5	88.9	-9.5	35.3*	16.5
CCCc1c(C(=O)NNc2ccc(C)cc2)cnn1-c1ccccc1	2.1	39.3*	2.9	-0.9	96.6	-7.8	-3.2	-15.7
CN(C)C(=O)CSc1n[nH]c(=O)n1CCc1ccccc1	-1.9	38.2*	-8.7	2.8	98.8	-6.0	-58.2	-2.9
O=C(NCCc1ccc(C(F)(F)F)cc1)C1CCC(=O)N(CCCN2CCCC2=O)C1 (stereo unspecified)	-1.5	19.3	3.2	5.5	82.3	-4.0	·	·
O=C(COc1cccc(Br)c1)NN=C1c2ccccc2-c2ccccc21	0.7	11.8	-7.6	-12.2	109.7	-2.2	·	·
COc1ccc(N2CCN(C(=O)c3cc(C)oc3C)CC2)cc1	5.0	13.7	-1.3	-18.3	101.8	-2.4	·	·
CC(=NNC(=O)c1ccncc1)c1ccc2ccccc2c1O	1.2	-5.2	-6.7	-4.5	·	1.2	·	·
CN(Cc1ccc(Cl)cc1Cl)C(=O)CCNC(=O)c1ccco1	-2.4	5.6	-9.3	8.8	130.9	-1.1	·	·
Cc1ccc2c(c1)/C(=C/c1ccccc1C)C(=O)N2	1.5	-29.9	8.6	-5.9	122.4	6.3	·	·
C=CCn1c(N)c(C(=O)OCCC)c2nc3ccccc3nc21	0.8	48.5*	-19.6	-3.0	103.5	-9.0	-21.7	-93.8
CC(C(=O)OCC(=O)c1cccc([N+](=O)[O-])c1)N1C(=O)C2C3C=CC(C3)C2C1=O (stereo unspecified)	-6.8	47.6*	-10.2	19.1	94.7	-8.9	i	-15.8
O=C(COC(=O)c1cnccn1)c1ccc(Cl)c([N+](=O)[O-])c1	-6.3	81.5*	-12.3	13.4	85.0	-15.4	-113.2	-46.2
CC(=O)N1CCN(c2nnc(-c3ccccc3)c3ccccc23)CC1	1.3	4.8	-16.6	-5.2	83.3	-1.0	·	·
Cn1c(-c2ccc(F)cc2)cnc1NCc1ccccc1F	-0.2	37.7*	-14.3	-17.6	97.7	-7.4	-9.6	-4.9
COc1ccccc1NC(=O)CCC(=O)OCC(=O)c1ccc(C)c([N+](=O)[O-])c1	6.3	53.2*	-10.6	5.2	138.7	-9.6	-409.8	-103.9
COc1ccc(-n2cc3ccc([N+](=O)[O-])cc3n2)cc1	2.8	-5.0	-5.5	-10.7	97.5	0.9	·	·
Cc1ccccc1N=C1C(=O)Nc2ccccc21	-1.6	56.3*	-7.0	6.3	·	-10.9	-128.4	4.9
CC(C)(C)NC(=O)NCC1CCCC1NC(=O)NC(C)(C)C (stereo unspecified)	0.3	15.0	-1.4	-1.3	96.2	-2.9	·	·
CCCCn1c(N)c(N(CCOC)C(=O)COC(=O)COc2c(C)cc(C)cc2C)c(=O)[nH]c1=O	5.7	2.3	-10.3	-15.8	101.9	-0.4	·	·
O=C1NC(=S)S/C1=C\c1cc(Cl)cc(Cl)c1O	0.4	34.6*	-0.4	-1.6	·	-7.1	-59.1	-13.0
O=[N+]([O-])c1ccc(O)c(CSc2nnnn2-c2ccccc2)c1	5.7	18.7	11.6	6.4	103.7	-3.7	·	·
Cc1cccc(N=C2C(=O)Nc3c(Cl)cccc32)c1	2.6	55.8*	-4.9	-9.7	102.2	-11.7	26.7	6.5
Cn1ncc(Br)c1C(=O)NC1CCCCCC1	4.2	4.0	-9.0	-16.6	109.2	-0.6	·	·
Cc1ccc(-c2n[nH]c(=S)n2C)cc1Cl	-6.6	32.6*	-8.4	18.6*	112.4	-6.4	2.5	11.6
O=C1Nc2ccccc2/C1=N/c1sc2c(c1C(=O)NCCc1ccccc1)CCCC2	2.3	33.5*	12.1	-23.6	96.0	-5.8	20.9	14.1
CCC(=O)N1CCc2cc(S(=O)(=O)CCC(=O)NCc3ccccc3OC)ccc21	-5.2	8.9	-2.0	19.6	123.0	-1.8	·	·
